Data from PubChem BioAssay (Tox21).
A number with no mark means an inactive call. Results filed as inconclusive are left out. Entries that show only a call come without a potency. Calls of active or inactive are those of the source. Unless noted, calls come from the whole dose curve; as a rule, active = well fitted curve in the direction sought with a large enough effect in the repeat runs; inconclusive = weak or mixed curves; inactive = no such curve, though single readings can be large; an effect the other way counts as inactive or inconclusive.

Columns and labels:
[1] = qHTS assay to identify small molecule agonists of the estrogen receptor alpha (ER-alpha) signaling pathway in the presence of an antagonist - cell viability counter screen (AID 1259386); conditions: VM7Luc4E2 viability, CellTiter-Fluor fluorescence, 22 h; series mostly up to 92.4 µM;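 note: cells exposed to compounds for 22 h at 37 °C before the viability read; nearly all actives have a fitted effect of over 30% in size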
Procedure, shortened: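 VM7Luc4E2 cells (endogenous full-length ER-alpha, 4×ERE-luciferase) were held 5 days in phenol red-free medium with 10% charcoal-stripped FBS, plated, then given 10.0nM ICI-182,780 and compounds at 15 concentrations for 22hr at 37C; viability read by CellTiter-Fluor fluorescence.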

[2] = molecular target: Progesterone receptor (Homo sapiens) (UniProt P06401); test: qHTS assay to identify small molecule agonists of the progesterone receptor (PR) signaling pathway (AID 1346784; calls by dose curve; note: nearly all actives have a fitted effect of over 30% in size; note: potency is the fitted concentration of half-maximal effect); conditions: PR-UAS-bla HEK293T, beta-lactamase FRET ratio, 16 h; series mostly up to 92.4 µM
Progesterone receptor (Homo sapiens), sequence (P06401 whole entry, looked up): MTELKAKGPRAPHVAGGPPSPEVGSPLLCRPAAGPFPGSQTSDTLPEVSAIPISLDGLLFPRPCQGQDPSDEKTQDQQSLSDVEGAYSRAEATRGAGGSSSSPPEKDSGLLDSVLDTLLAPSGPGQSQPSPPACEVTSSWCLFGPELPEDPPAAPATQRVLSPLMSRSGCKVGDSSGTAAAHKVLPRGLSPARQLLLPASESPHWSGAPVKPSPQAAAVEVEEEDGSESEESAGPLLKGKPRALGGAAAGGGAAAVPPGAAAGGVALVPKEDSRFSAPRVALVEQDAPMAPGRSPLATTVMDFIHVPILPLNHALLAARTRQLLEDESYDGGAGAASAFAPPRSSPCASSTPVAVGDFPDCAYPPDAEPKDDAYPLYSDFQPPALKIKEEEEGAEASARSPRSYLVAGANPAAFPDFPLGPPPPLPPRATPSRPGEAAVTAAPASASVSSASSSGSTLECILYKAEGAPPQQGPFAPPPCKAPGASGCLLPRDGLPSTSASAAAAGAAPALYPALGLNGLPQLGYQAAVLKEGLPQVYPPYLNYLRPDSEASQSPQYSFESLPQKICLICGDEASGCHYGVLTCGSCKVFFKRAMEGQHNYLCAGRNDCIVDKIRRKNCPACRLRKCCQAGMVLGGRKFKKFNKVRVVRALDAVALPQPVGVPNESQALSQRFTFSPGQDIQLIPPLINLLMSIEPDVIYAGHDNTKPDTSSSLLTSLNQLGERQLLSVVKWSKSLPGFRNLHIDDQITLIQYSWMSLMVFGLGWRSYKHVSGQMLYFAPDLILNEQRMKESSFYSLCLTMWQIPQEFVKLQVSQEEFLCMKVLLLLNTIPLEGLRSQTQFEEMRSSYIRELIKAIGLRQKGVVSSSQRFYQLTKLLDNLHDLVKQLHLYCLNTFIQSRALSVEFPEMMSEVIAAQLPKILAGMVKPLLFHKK
Procedure, shortened: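 Reporter assay, GripTite PR-UAS-bla HEK 293T cells: 16 hr exposure to DMSO-dissolved compounds at 37C, 5% CO2, in steroid-depleted (2% charcoal-stripped FBS) medium; beta-lactamase measured by FRET fluorescence.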

[3] = molecular target: Progesterone receptor (Homo sapiens) (UniProt P06401); test: qHTS assay to identify small molecule antagonists of the progesterone receptor (PR) signaling pathway (AID 1346795; active = well fitted inhibition curve with a large enough effect in the signal ratio in the repeat runs, not every such curve was filed as active; the % refers to the signal ratio); conditions: PR-UAS-bla HEK293T, beta-lactamase FRET ratio, 16 h; series mostly up to 92.4 µM
Procedure, shortened: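 Stimulus R5020 at 1 nM final; cells HEK293T PR-UAS-bla; medium with 2% charcoal-stripped FBS; compound exposure 16 hr at 37C, 5% CO2; detection by FRET beta-lactamase substrate, 2 hr, room temperature.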

[4] = qHTS assay to identify small molecule antagonists of the progesterone receptor (PR) signaling pathway - cell viability counter screen (AID 1346798); conditions: PR-UAS-bla HEK293T viability, CellTiter-Glo luminescence, 16 h; series mostly up to 92.4 µM; note: nearly all actives have a fitted effect of over 50% in size
Procedure, shortened: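 In the same plates used for the beta-lactamase readout, cell viability of compound- and R5020-treated PR-UAS-bla HEK293T cells (16 hr, 37C) was assessed by CellTiter-Glo luminescence.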

[5] = qHTS assay to identify small molecule agonists of the progesterone receptor (PR) signaling pathway - cell viability counter screen (AID 1346799; calls by dose curve; note: nearly all actives have a fitted effect of over 45% in size); conditions: PR-UAS-bla HEK293T viability, CellTiter-Glo luminescence, 16 h; series mostly up to 92.4 µM
Procedure, shortened: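 Multiplexed viability read: CellTiter-Glo luminescence, 30 min RT, following LiveBLAzer FRET measurement on PR-UAS-bla HEK293T cells exposed to compounds 16 hr.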

[6] = qHTS assay to identify small molecule antagonists of the TGF-beta/Smad signaling pathway - cell viability counter screen (AID 1346824); conditions: SBE-bla HEK293T viability, CellTiter-Glo luminescence; series mostly up to 76.8 µM; note: nearly all actives have a fitted effect of over 50% in size
Procedure, shortened: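 SBE-bla HEK 293T cells, incubated overnight, then compound plus 0.25 ng/mL TGF-beta1 (stock added) for 5 hr at 37 C. Viability was read in the same wells by CellTiter-Glo luminescence after 30 min at room temperature.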

[7] = qHTS assay to identify small molecule agonists of the TGF-beta/Smad signaling pathway - cell viability counter screen (AID 1346829); conditions: SBE-bla HEK293T viability, CellTiter-Glo luminescence, 5 h; series mostly up to 76.8 µM; note: top concentration of the series differs between compounds; nearly all actives have a fitted effect of over 45% in size
Procedure, shortened: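 HEK 293T SBE-bla line, 5 hr compound exposure at 37 C, multiplexed CellTiter-Glo viability read by luminescence.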

[8] = qHTS assay to identify small molecule agonists of the TGF-beta/Smad signaling pathway (AID 1346859; active = well fitted activation curve with a large enough effect in the signal ratio in the repeat runs, not every such curve was filed as active; the % refers to the signal ratio); conditions: SBE-bla HEK293T, TGF-beta/Smad beta-lactamase reporter, 5 h; series mostly up to 76.8 µM
Procedure, shortened: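 Screening used HEK 293T SBE-bla cells at 4,000/well. Test agents: 5 hr, 37 C. Detection: FRET substrate, 2 hr RT, then excitation 405 nm with emissions at 460 and 530 nm.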

[9] = molecular target: Thyrotropin-releasing hormone receptor (Homo sapiens) (UniProt P34981); test: qHTS assay to identify small molecule antagonists of the thyrotropin-releasing hormone receptor (TRHR) signaling pathway (AID 1346877; active = well fitted inhibition curve with a large enough effect in the repeat runs, not every such curve was filed as active); conditions: TRHR-HEK293, TRH-induced calcium fluorescence, antagonist mode; series mostly up to 51.3 µM
Thyrotropin-releasing hormone receptor (Homo sapiens), sequence (P34981 whole entry, looked up): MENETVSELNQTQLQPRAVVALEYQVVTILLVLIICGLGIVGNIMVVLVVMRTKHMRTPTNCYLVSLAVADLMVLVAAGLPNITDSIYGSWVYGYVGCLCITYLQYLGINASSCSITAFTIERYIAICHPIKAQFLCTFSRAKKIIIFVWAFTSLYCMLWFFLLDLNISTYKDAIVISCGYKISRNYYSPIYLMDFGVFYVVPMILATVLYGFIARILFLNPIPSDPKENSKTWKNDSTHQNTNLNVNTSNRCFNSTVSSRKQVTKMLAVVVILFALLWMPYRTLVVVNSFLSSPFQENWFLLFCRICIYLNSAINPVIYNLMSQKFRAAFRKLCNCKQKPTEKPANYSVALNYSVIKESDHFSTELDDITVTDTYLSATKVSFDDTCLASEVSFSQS
Procedure, shortened: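 TRHR-expressing HEK293 cells were seeded, cultured 18 h at 37 °C, then loaded with calcium dye for 2 h. Compounds were pre-incubated 5 min at room temperature before 1 nM TRH (final) was added, and kinetic fluorescence was recorded for 3 min.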

[10] = molecular target: Thyrotropin-releasing hormone receptor (Homo sapiens) (UniProt P34981); test: qHTS assay to identify small molecule agonists of the thyrotropin-releasing hormone receptor (TRHR) signaling pathway (AID 1346891; calls by dose curve); conditions: TRHR-HEK293 calcium fluorescence, agonist mode; series mostly up to 57.6 µM
Procedure, shortened: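 Readout was intracellular calcium fluorescence in TRHR-Hek293 cells. Cells were incubated 18 h, dye-loaded 2 h at 37 °C, and treated with compound in agonist mode.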

[11] = Human pregnane X receptor (PXR) small molecule agonists, qHTS cell viability counter screen (AID 1346977); conditions: PXR-Luc HepG2 viability, CellTiter-Fluor, 24 h; series mostly up to 92.4 µM; note: nearly all actives have a fitted effect of over 50% in size
Procedure, shortened: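 In each well, the PXR reporter HepG2 line was checked for viability: CellTiter-Fluor reagent added 23hr post-dosing, fluorescence read after 1hr incubation at 37C.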

[12] = Caspase-3/7 induction in HepG2 cells by small molecules, qHTS assay (AID 1346978); conditions: HepG2 caspase-3/7 activation, Caspase-Glo luminescence, 17 h; series mostly up to 92.4 µM; note: nearly all actives have a fitted effect of over 15% in size
Procedure, shortened: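 Wild-type HepG2 cells, 2,000/well, settled 5 hr at 37 C and 5% CO2, then compound-treated for 17 hr; caspase-3/7 activity read by luminescent Caspase-Glo 3/7 after 30 min at room temperature.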

[13] = Caspase-3/7 induction in CHO-K1 cells by small molecules, qHTS cell viability counter screen (AID 1346979); conditions: CellTiter-Fluor fluorescence, 17 h; series mostly up to 92.4 µM; note: nearly all actives have a fitted effect of over 35% in size
Procedure, shortened: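 Following a 5hr settling period, CHO-K1 cells at 1,500 per well received DMSO-dissolved compounds. Cell viability was quantified 16hr later by CellTiter-Fluor fluorescence, measured after 1hr with reagent at 37C.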

[14] = Caspase-3/7 induction in CHO-K1 cells by small molecules, qHTS assay (AID 1346980); conditions: CHO-K1 caspase-3/7 induction, Caspase-Glo luminescence, 17 h; series mostly up to 92.4 µM; note: nearly all actives have a fitted effect of over 15% in size
Procedure, shortened: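 Wild-type CHO-K1 cells exposed to compounds for 17hr at 37 C, 5% CO2. Caspase-3/7 activity then measured by Caspase-Glo 3/7 luminescence after 30min at room temperature.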

[15] = Caspase-3/7 induction in HepG2 cells by small molecules, qHTS cell viability counter screen (AID 1346981); conditions: CellTiter-Fluor fluorescence, 17 h; series mostly up to 92.4 µM; note: nearly all actives have a fitted effect of over 30% in size
Procedure, shortened: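 Wild-type HepG2 cells (2,000/well) were allowed to settle for 5 hr at 37 C, 5% CO2, then dosed with compounds in DMSO by pin transfer. After 16 hr at 37 C, CellTiter-Fluor was added and fluorescence read 1 hr later.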

[16] = molecular target: Nuclear receptor subfamily 1 group I member 2 (Homo sapiens) (UniProt O75469); test: Human pregnane X receptor (PXR) small molecule agonists, qHTS assay (AID 1346982); conditions: PXR-Luc HepG2, CYP3A4 luciferase reporter, 24 h; series mostly up to 92.4 µM; note: nearly all actives have a fitted effect of over 35% in size
Nuclear receptor subfamily 1 group I member 2 (Homo sapiens), sequence (O75469 whole entry, looked up): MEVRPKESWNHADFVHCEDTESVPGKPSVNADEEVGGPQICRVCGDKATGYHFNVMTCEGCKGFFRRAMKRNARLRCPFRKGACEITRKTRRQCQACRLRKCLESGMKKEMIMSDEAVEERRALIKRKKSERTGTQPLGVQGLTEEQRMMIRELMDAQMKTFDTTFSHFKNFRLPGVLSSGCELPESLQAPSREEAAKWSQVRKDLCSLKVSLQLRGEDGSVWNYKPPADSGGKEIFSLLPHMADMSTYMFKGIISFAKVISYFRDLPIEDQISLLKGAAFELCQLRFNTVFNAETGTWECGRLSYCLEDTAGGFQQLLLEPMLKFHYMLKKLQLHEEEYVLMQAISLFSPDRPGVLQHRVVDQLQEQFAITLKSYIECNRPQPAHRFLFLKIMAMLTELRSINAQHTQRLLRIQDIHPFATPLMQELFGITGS
Procedure, shortened: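 PXR-Luc HepG2 cells (CYP3A4 promoter-driven luciferase) were seeded in medium with 5% charcoal-stripped FBS, left 5 hr at 37 C, then exposed to compounds in DMSO for 24 hr. Luminescence was read after ONE-Glo addition.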

[17] = molecular target: Thyrotropin receptor (Homo sapiens) (UniProt P16473); test: qHTS assay to identify small molecule antagonists of the thyroid stimulating hormone receptor (TSHR) signaling pathway (AID 1259385; calls by dose curve; note: nearly all actives have a fitted effect of over 20% in size); conditions: TSHR-HEK293 cAMP HTRF, TSH-stimulated antagonist mode; series mostly up to 92.4 µM
Thyrotropin receptor (Homo sapiens), sequence (P16473 whole entry, looked up): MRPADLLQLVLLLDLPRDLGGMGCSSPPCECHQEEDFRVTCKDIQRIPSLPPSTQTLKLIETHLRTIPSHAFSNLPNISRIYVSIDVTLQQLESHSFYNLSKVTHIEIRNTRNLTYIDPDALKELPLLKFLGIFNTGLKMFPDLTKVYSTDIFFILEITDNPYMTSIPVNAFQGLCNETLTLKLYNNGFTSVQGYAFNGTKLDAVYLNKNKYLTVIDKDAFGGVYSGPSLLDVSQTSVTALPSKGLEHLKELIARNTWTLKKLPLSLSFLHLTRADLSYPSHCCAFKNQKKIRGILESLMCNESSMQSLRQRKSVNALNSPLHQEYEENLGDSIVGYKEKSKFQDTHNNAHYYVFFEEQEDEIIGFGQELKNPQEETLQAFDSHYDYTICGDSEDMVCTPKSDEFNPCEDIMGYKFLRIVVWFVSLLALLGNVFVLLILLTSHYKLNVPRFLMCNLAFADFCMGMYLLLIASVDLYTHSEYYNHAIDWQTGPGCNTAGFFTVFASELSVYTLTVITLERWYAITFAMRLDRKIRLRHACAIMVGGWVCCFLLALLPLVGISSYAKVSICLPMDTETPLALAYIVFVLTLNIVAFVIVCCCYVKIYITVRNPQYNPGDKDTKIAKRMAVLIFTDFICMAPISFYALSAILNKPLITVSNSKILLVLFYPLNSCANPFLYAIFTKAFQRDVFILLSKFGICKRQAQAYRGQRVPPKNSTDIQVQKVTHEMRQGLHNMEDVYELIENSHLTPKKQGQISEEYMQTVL
Procedure, shortened: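 TSHR-HEK293 cells (800/well) plated 18 h, then compounds with Ro20-1724 and TSH at 1.5 ng/mL final, 30 min at room temperature. cAMP quantified by HTRF (cAMP-d2/anti-cAMP-cryptate, 1 h); 15 concentrations in triplicate.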

Compound | Potency [1] | Potency [2] | Potency [3] | Potency [4] | Potency [5] | Potency [6] | Potency [7] | Potency [8] | outcome [9] | Potency [10] | Potency [11] | Potency [12] | Potency [13] | Potency [14] | Potency [15] | Potency [16] | Potency [17]
C1C[C@@H]2[C@H]3CC[C@H](C3)[C@@H]2C1 | inactive | inactive | inactive | inactive | inactive | inactive | inactive | inactive | inactive | inactive | inactive | inactive | inactive | inactive | inactive | inactive | –
CC1(C)S[C@@H]2[C@H](NC(=O)C(c3ccccc3)S(=O)(=O)O)C(=O)N2[C@H]1C(=O)O (stereo partly specified) | – | inactive | – | – | – | inactive | inactive | inactive | inactive | inactive | – | inactive | inactive | inactive | inactive | inactive | inactive
CC/C=C1/OC(=O)c2ccccc21 | inactive | inactive | inactive | inactive | – | inactive | inactive | inactive | inactive | inactive | inactive | – | inactive | inactive | inactive | inactive | –
Cc1ccc(OC(=O)c2ccccc2O)cc1 | inactive | inactive | inactive | inactive | – | inactive | inactive | inactive | inactive | inactive | – | inactive | – | inactive | inactive | – | –
CCOC(=O)c1ccc(I)cc1 | – | 5.5 µM (active) | – | inactive | – | inactive | inactive | inactive | inactive | inactive | inactive | – | inactive | inactive | inactive | – | inactive
